Compounds with a hit are over-represented: about 1.4% of the library has one in this group of screens.
KCNH2 WT inh: qHTS for Inhibitors of KCHN2 3.1: Wildtype qHTS. U2OS, BacMam KCNH2, thallium flux FluxOr; active compounds read low. activity change, % at 1.84 µM. actives 0.37% (n = 340,000). AID 720551, 2013;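 active = maximum activity change below -70%; inconclusive = maximum activity change between -70% and -50%; inactive = maximum activity change above -50%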
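U2OS cells transduced with wild-type KCNH2 virus are loaded with FluxOr dye for 45 min, and thallium flux is measured in kinetic reads before and after stimulation buffer. Rate constants are normalized to DMSO controls.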
EPAC2 antag: qHTS for Antagonist of cAMP-regulated guanine nucleotide exchange factor 2 (EPAC2): primary screen. Rap guanine nucleotide exchange factor 4 (Homo sapiens), Q8WZA2. EPAC2 GEF exchange of Rap1B-BODIPY-GDP, fluorescence. Potency, µM (titrated, usually from 114 µM), hits mostly inhibitors. actives 0.18% (n = 360,000). AID 720708, 2013; note: nearly all actives have a fitted effect of over 45% in size
KCNH2 3.1 block: qHTS for Inhibitors of KCHN2 3.1: Mutant qHTS; Potassium voltage-gated channel subfamily H member 2, brain isoform KCNH2 3.1 (human); U2OS KCNH2 3.1, thallium flux FluxOr; active compounds read low; AID 720553, 2013; actives 0.95% (n = 340,000); activity change, % (tested at about 1.8 µM);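 active = maximum activity change below -70%; inconclusive = maximum activity change from -70% to -50%; inactive = maximum activity change above -50%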;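 note: thallium influx rate constant from kinetic fluorescence after stimulation buffer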
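Channel expression came from 3.1 mutant virus (1.77 x 10^8 /mL) applied to suspended U2OS cells for 4 h. Flux was tracked with FluxOr dye plus Red40 quencher, and kinetic rate constants normalized to controls.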
EPAC2 agonist: qHTS for Agonist of cAMP-regulated guanine nucleotide exchange factor 4 (EPAC2): primary screen. actives 0.079% (n = 360,000). Rap guanine nucleotide exchange factor 4 (Homo sapiens), Q8WZA2. Potency, µM (doses to about 154 µM), usual class: activators. EPAC2 activation, biochemical qHTS; response scale: 100% = 6.5 mM cAMP response. AID 720711, 2013; note: nearly all actives have a fitted effect of over 50% in size
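qHTS, titration series. 100 nM EPAC2 / 250 nM Rap1B-BODIPY-GDP / 50 uM GDP; RT; ex 480/em 540 nm, 5-min reads to 30 min. Norm. to 6.5 mM cAMP = activation.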
EPAC1 agonist: qHTS for Agonist of cAMP-regulated guanine nucleotide exchange factor 3 (EPAC1): primary screen. Rap guanine nucleotide exchange factor 3 (Homo sapiens), O95398. EPAC1 agonist qHTS, biochemical assay; response scale: 100% = response to 6.5 mM cAMP. Potency, µM (series often up to 154 µM), usual class: activators. actives 0.073% (n = 360,000); note: nearly all actives have a fitted effect of over 60% in size
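Nucleotide exchange by EPAC1 (100 nM) on Rap1B–BODIPY-GDP (250 nM) in the presence of 50 uM GDP is tracked fluorescently at 480/540 nm over 30 min. Signals are normalized to a 6.5 mM cAMP control.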
EPAC1 antag: qHTS for Antagonist of cAMP-regulated guanine nucleotide exchange factor 3 (EPAC1): primary screen | Rap guanine nucleotide exchange factor 3 (Homo sapiens), O95398 | EPAC1 GEF assay, Rap1b-BODIPY-GDP exchange fluorescence | Potency, µM (series often up to 115 µM), most hits filed as inhibitors | actives 0.14% (n = 360,000) | AID 720709, 2013; note: nearly all actives have a fitted effect of over 50% in size
Hits are given with their value; i = inactive; ? = inconclusive; nt = no result shown. Unless noted, calls come from the whole dose curve; as a rule, active = well fitted curve in the direction sought with a large enough effect; inconclusive = small, poorly fitted or top-dose-only effect, or another doubt; inactive = no such curve, though single readings can be large; an effect the other way counts as inactive or inconclusive.

SMILES	KCNH2 WT inh	EPAC2 antag	KCNH2 3.1 block	EPAC2 agonist	EPAC1 agonist	EPAC1 antag
Cc1onc(-c2ccccc2)c1C(=O)Nc1nnc(CC(C)C)s1	i	i	i	i	i	i
CCCCNC(=O)c1cn(C)c2ccc(S(=O)(=O)N3CC(C)CC(C)C3)cc2c1=O (stereo not given)	i	i	i	i	i	i
O=C1c2cc(Br)ccc2N(Cc2ccc(Br)cc2)S(=O)(=O)C1c1cc(Cl)c(Cl)cc1[N+](=O)[O-] (stereo not given)	nt	20µM	nt	i	i	56µM
Cc1ccc(CN2CCC(C(=O)c3ccc(F)cc3)CC2)cc1	i	i	-75	i	i	i
COc1ccc(S(=O)(=O)N(CC(=O)N/N=C/c2cccs2)c2ccc(C)cc2)cc1OC	i	i	i	i	i	i
CC1CC(C)CN(CCCNC(=O)C2CCN(c3nnc(-n4cccc4)s3)CC2)C1 (stereo not given)	i	i	i	i	i	i
COC(=O)c1ccccc1-c1c2ccc(=N)cc-2oc2cc(N)ccc12	-118	?	?	i	i	32µM
Cc1cc(NC(=O)c2ccc(-c3ccccc3F)o2)no1	i	i	-197.6	i	i	i
Cn1c(=O)c2cc(NC(=O)NCc3ccc(Cl)cc3Cl)ccc2n1Cc1ccccc1	nt	i	nt	i	i	i
CCOc1ccccc1NS(=O)(=O)c1c(C)noc1C	i	i	i	i	i	i
CN(CCc1ccccc1)C(=O)c1ccc(NC(=O)Cc2ccc(NC(=O)C3CCN(C(=O)C4CCCC4)CC3)cc2)cc1	i	i	i	i	i	i
CCCCCCN1CCN(C2CN(Cc3ccc(F)cc3)S(=O)(=O)C2)CC1 (stereo not given)	nt	i	nt	i	i	i
COC(C(=O)NNS(=O)(=O)c1ccccc1[N+](=O)[O-])c1ccccc1 (stereo not given)	-96	i	i	i	i	i
CSc1ccc(S(=O)(=O)N2CCC(C(=O)Nc3ccc(C(N)=O)cc3)CC2)cc1	i	i	i	i	i	i
Cn1cc([C@]2(O)C(=O)Nc3ccc(OC(F)(F)F)cc32)c2ccccc21	nt	22µM	nt	i	i	i
Cc1ccccc1OCCn1cnc2cc([N+](=O)[O-])ccc2c1=O	i	i	i	i	i	i
O=C(COC(=O)c1cccs1)NC1CCCC1	i	i	i	i	i	i
CCc1ccc(Nc2ccc3nonc3c2[N+](=O)[O-])cc1	-134	i	-159	i	i	i
Cn1c(SCC(=O)Nc2ccccc2[N+](=O)[O-])nnc1C(F)(F)F	i	i	i	i	i	i
COc1ccc(OC)c2c1C(=O)c1ccccc1C2=O	i	i	i	89µM	89µM	i
CC1=CC(=O)C=CC1=Nc1ccc(N(C)C)cc1	nt	i	nt	i	i	i
COc1ccccc1C(=O)Nc1ccnn1C1CCN(C2CCCCC2)CC1	i	i	i	i	i	i
CCOC(=O)c1cnc(SCc2cccc3ccccc23)nc1N	i	i	-133	i	i	i
CC(C)C[C@H]1CN(CCCC[C@@H]2CNC(=O)C(=O)N2CC2CCCCC2)C(=O)C(=O)N1CC1CCCCC1	nt	i	nt	i	i	i
CN(Cc1ccc(F)cc1)C(=O)c1cccc(OCc2ccccc2)c1	i	50µM	i	i	i	i
SMILES	KCNH2 WT inh	EPAC2 antag	KCNH2 3.1 block	EPAC2 agonist	EPAC1 agonist	EPAC1 antag
COC(=O)Cc1c(C)c2ccc(OC(=O)c3ccco3)cc2oc1=O	i	i	i	6.3µM	i	i
Cc1ccc(C(=O)NCCN2CCC(n3c(=O)[nH]c4ccccc43)CC2)cc1C	nt	i	nt	i	i	i
Cc1cc2nc(C3CCN(CC4COc5ccccc5O4)CC3)[nH]c2cc1C (stereo not given)	-73	i	-79	i	i	i
Cc1ccccc1NC1=C/C(=N\S(=O)(=O)c2ccc(C(=O)O)cc2)c2ccccc2C1=O	i	50µM	i	i	i	40µM
CC(CC(=O)Nc1ccc(Cl)c(S(=O)(=O)N2CCOCC2)c1)c1ccccc1 (stereo not given)	i	i	i	i	22µM	i
Cc1ccc(C)c(S(=O)(=O)N2CCNCC2)c1	i	i	i	i	i	i
CCOC(=O)[C@H]1[C@H]2COc3ccc(C)cc3[C@@H]2N2C(=O)c3ccc(C)cc3NC(=O)[C@@]12C	nt	i	nt	79µM	?	i
COCCn1nnnc1C(c1ccc(C)cc1)N1CCN(Cc2ccc3c(c2)OCO3)CC1 (stereo not given)	i	i	i	i	i	i
COc1cc(CN(C)C(C)C(=O)Nc2ccc([N+](=O)[O-])cc2Cl)ccc1OC(F)F (stereo not given)	-95	i	?	i	i	i
O=C(Nc1cccc(NC(=O)c2cccc([N+](=O)[O-])c2)n1)c1cccc([N+](=O)[O-])c1	i	i	-84	i	i	i
O=C(c1ccc(-n2cccc2)cc1)N1CCN(Cc2ccccc2)CC1	-72.7	i	?	i	i	i
COc1ccc(OC)c(CN2CCN(CC(=O)Nc3ccccc3C(=O)NC3CC3)CC2)c1	-78.8	i	-70.1	i	i	i
COc1ccccc1C(=O)Nc1ccnn1C1CCN(Cc2cn(C)c3ccccc23)CC1	i	i	-77	i	i	i
CCN(CC)S(=O)(=O)c1ccc(N2CCOCC2)c(NS(=O)(=O)c2ccc(C)c(C)c2)c1	i	i	-94.1	i	i	i
COC(=O)c1sccc1NC(=O)Nc1ccc(C(C)=O)cc1	i	i	-79	i	i	i
O=S(=O)(O)c1ccc(N=NNc2ccc(Br)cc2)cc1	i	45µM	i	i	i	i
CC(C)Cn1c(N)c(C(=O)NCC2CCCO2)c2nc3ccccc3nc21 (stereo not given)	i	i	i	i	i	50.1µM
N#CC1=C(N)NC(SCc2ccc(Br)cc2)=C(C#N)C12CCCCC2	i	i	i	i	i	i
O=C1CC(=O)Nc2cc(S(=O)(=O)Nc3ccc(Cl)c(C(F)(F)F)c3)ccc2N1	i	35µM	i	i	i	i
O=C(C1=C[C@@H](c2ccc3c(c2)OCO3)C[C@@H](OCCCCO)O1)N1CCOCC1	i	i	i	i	i	i

Source: PubChem BioAssay
